In PubChem BioAssay (Tox21):
“And” between values parts separate entries of the source, which are not always exact repeats. Identical values can stand only once. Records with an inconclusive call do not appear. Entries that show only a call come without a potency. A structure can be active in one record and inactive in another. The source made the active and inactive calls. Unless noted, the call rests on the fitted dose curve; in most records, active means well fitted curve in the direction sought with a large enough effect in the repeat runs; inconclusive means weak or mixed curves; inactive means no such curve, though single readings can be large; an effect the other way counts as inactive or inconclusive.

Columns and labels:
[1] = qHTS assay to identify small molecule antagonists of the estrogen related receptor (ERR) signaling pathway from Tox21 library - cell viability counter screen (AID 1224834); further: nearly all actives have a fitted effect of over 30% in size; further: potency means the concentration at half of the fitted maximal effect
How it was run: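 Fluorescence from CellTiter-Fluor gives the viability read-out, taken 30 min after reagent addition. Before that, ERR cells seeded 6 h earlier were incubated with compounds for 17.5 h at 37 C.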

[2] = molecular target: Luciferin 4-monooxygenase (Photinus pyralis) (UniProt P08659); test: qHTS assay to identify small molecule inhibitors of firefly luciferase (AID 1224835); further: nearly all actives have a fitted effect of over 25% in size
How it was run: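 Quantitative HTS format; KM concentrations of both substrates. Purified P. pyralis FLuc activity quantified from luminescence images.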

[3] = molecular target: Nuclear receptor subfamily 1 group I member 3 (Homo sapiens) (UniProt Q14994); test: qHTS assay to identify small molecule antagonists of the constitutive androstane receptor (CAR) signaling pathway (AID 1224838);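 further: HepG2 cells stably expressing hCAR with CYP2B6 luciferase reporter stimulated by CITCO; nearly all actives have a fitted effect of over 40% in size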
How it was run: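 HepG2-CYP2B6-hCAR cells; 4 h pre-incubation; cpd (15 conc) + CITCO 50 nM final; 24 h, 37 C/5% CO2; ONE-Glo, luminescence.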

[4] = qHTS assay to identify small molecule antagonists of the estrogen related receptor signaling pathway with the pleiotropic PPARgamma coactivator (PGC) from Tox21 10K library - cell viability counter screen (AID 1224840; active means well fitted cell-killing curve with a large enough effect in the repeat runs, not every such curve was filed as active; further: nearly all actives have a fitted effect of over 40% in size; further: potency means the concentration at half of the fitted maximal effect)
How it was run: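 PGC/ERR cells, 2,000/well; 6 h pre-incubation 37 C/5% CO2; cpd in DMSO via pin tool; 17.5 h 37 C; CellTiter-Fluor, 30 min; fluorescence.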

[5] = molecular target: Thyrotropin receptor (Homo sapiens) (UniProt P16473); test: qHTS assay to identify small molecule agonists of the thyroid stimulating hormone receptor (TSHR) signaling pathway (AID 1224843; calls by dose curve; further: nearly all actives have a fitted effect of over 45% in size)
How it was run: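 TSHR-expressing HEK293 cells (800 per well) were exposed to compounds for 30 min at room temperature. cAMP was then detected by HTRF competition with cAMP-d2 and anti-cAMP cryptate, read after 1 h at room temperature. Fifteen concentrations, triplicate.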

[6] = qHTS assay to identify small molecule agonists of the hypoxia (HIF-1) signaling pathway - cell viability counter screen (AID 1224844; calls by dose curve; further: nearly all actives have a fitted effect of over 50% in size; further: potency means the concentration at half of the fitted maximal effect)
How it was run: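 ME-180 HRE-bla cells, 2,000/well, 0.5% dialyzed FBS; 5 hr settle, 17 hr compound at 37C/5% CO2; CCF4-AM reporter read first, then CellTiter-Glo luminescence after 30 min RT.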

[7] = qHTS assay to identify small molecule agonists of H2AX (AID 1224845; active means well fitted activation curve with a large enough effect in the signal ratio in the repeat runs, not every such curve was filed as active; the % refers to the signal ratio; further: potency means the concentration at half of the fitted maximal effect)
How it was run: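 Wild-type CHO-K1 cells plated overnight, then exposed 3 hr at 37C to compounds at 15 concentrations (0.76% DMSO). Lysed, then HTRF anti-pH2AX(S139)-cryptate/anti-H2AX-d2 detection after 24 hr at room temperature; emissions 665 and 620 nm.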

[8] = qHTS assay to identify small molecule agonists of the hypoxia (HIF-1) signaling pathway (AID 1224846; active means well fitted activation curve with a large enough effect in the signal ratio in the repeat runs, not every such curve was filed as active; the % refers to the signal ratio; further: potency means the concentration at half of the fitted maximal effect)
How it was run: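 Cell line: CellSensor HRE-bla ME-180; 2,000 cells/well; 0.5% dialyzed FBS; 5 h preincubation; DMSO compound pin transfer; 17 h, 37C, 5% CO2; CCF4-AM added; bla FRET signal scored for activation.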

[9] = qHTS RealTime-Glo MT Cell Viability Assay in HepG2 cells - 24 hour (AID 1224867); further: nearly all actives have a fitted effect of over 50% in size; further: potency means the concentration at half of the fitted maximal effect
How it was run: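 Tox21 10K library screened in qHTS format on HepG2 cells carrying RealTime-Glo reagents. Compounds were added after a 5 h preincubation, and the luminescent signal from continuous culture was measured repeatedly during 40 h treatment.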

[10] = qHTS RealTime-Glo MT Cell Viability Assay in HEK293 cells - 32 hour (AID 1224868); further: nearly all actives have a fitted effect of over 50% in size; further: potency means the concentration at half of the fitted maximal effect
How it was run: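 Luminescence generated by NanoLuc from substrate produced by living HEK293 cells served as the viability signal. Each value reflects the reading at its stated time point during continuous 40 h compound exposure at 37 C.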

[11] = A CellTox Green Cytotoxicity Assay to monitor cytotoxicity in HEK293 cells - 0 hour (AID 1224869); further: nearly all actives have a fitted effect of over 50% in size
How it was run: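 Nonlytic real-time cytotoxicity: HEK293 + CellTox Green reagent plated, 5 h preincubation, pintool compound addition (23 nL in DMSO), 37 C for 40 h, fluorescence measured at successive time points.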

[12] = qHTS RealTime-Glo MT Cell Viability Assay in HepG2 cells - 40 hour (AID 1224870); further: nearly all actives have a fitted effect of over 50% in size; further: potency means the concentration at half of the fitted maximal effect
How it was run: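 HepG2 cells mixed with RealTime-Glo MT reagents (NanoLuc plus cell-permeant prosubstrate) were seeded at 600 cells/well, incubated 5 h at 37 C/5% CO2, then pinned with compounds in DMSO; nonlytic luminescence tracked viability during 40 h treatment.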

[13] = qHTS assay to identify small molecule antagonists of the estrogen related receptor signaling pathway with the pleiotropic PPARgamma coactivator (PGC) from Tox21 10K library (AID 1224841; call rule not given here; further: potency means the concentration at half of the fitted maximal effect)
How it was run: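 PGC/ERR cell line, 2,000 cells/well; 6 h pre-incubation 37 C/5% CO2; compounds (DMSO) pinned in; 18 h, 37 C; One-Glo, 30 min RT; luminescence.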

[14] = qHTS assay to identify small molecule agonists of the estrogen related receptor signaling pathway with the pleiotropic PPARgamma coactivator (PGC) from Tox21 10K library (AID 1224842); further: nearly all actives have a fitted effect of over 15% in size
How it was run: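 PGC/ERR reporter cells (NTP line) were seeded 2,000 per well, rested 6 h at 37 C/5% CO2, then pin-dosed with compounds in DMSO for 18 h at 37 C; luciferase read by One-Glo luminescence after 30 min at room temperature.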

[15] = qHTS assay to identify small molecule antagonists of the estrogen related receptor (ERR) signaling pathway from Tox21 library (AID 1224848); further: nearly all actives have a fitted effect of over 50% in size; further: potency means the concentration at half of the fitted maximal effect
How it was run: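 Cells: ERR line, 2,000/well; 6 h preincubation 37 C/5% CO2. Cpd in DMSO via pin tool; 18 h, 37 C. ONE-Glo, 30 min RT, luminescence.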

[16] = qHTS assay to identify small molecule agonists of the estrogen related receptor (ERR) signaling pathway from Tox21 library (AID 1224849; calls by dose curve; further: nearly all actives have a fitted effect of over 15% in size); details: ERR reporter cell line, ONE-Glo luciferase, 18 h; at 92.4 µM (top of the series) unless noted
How it was run: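 ERR cells, 6 h pre-incubation 37 C/5% CO2; cpd in DMSO pinned; 18 h 37 C; ONE-Glo added, 30 min RT; luminescence read. Agonist mode, qHTS.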

[17] = qHTS assay to identify small molecule agonists of the constitutive androstane receptor (CAR) signaling pathway - cell viability counter screen (AID 1224836); further: nearly all actives have a fitted effect of over 45% in size; further: potency means the concentration at half of the fitted maximal effect
How it was run: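 Fluorescence from CellTiter-Fluor indicates live cells after 23 h exposure. The human hepatoma line expresses hCAR and a CYP2B6-2.2kb reporter. Incubation medium contains 0.75 uM PK11195 (final).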

[18] = qHTS assay to identify small molecule antagonists of the constitutive androstane receptor (CAR) signaling pathway - cell viability counter screen (AID 1224837); further: nearly all actives have a fitted effect of over 45% in size
How it was run: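 HepG2-CYP2B6-hCAR cells, 2500/well, 4 hr pre-incubation; compound titration, 15 conc.; CITCO 50 nM final; 23 hr, 37 C/5% CO2; CellTiter-Fluor, fluorescence intensity.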

[19] = qHTS assay to identify small molecule agonists of H2AX - cell viability counter screen (AID 1224847; calls by dose curve; further: top concentration of the series differs between compounds; nearly all actives have a fitted effect of over 30% in size)
How it was run: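 Viability of CHO-K1 (wild type) cells after 3 hr compound exposure was measured by CellTiter-Glo luminescence.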

[20] = molecular target: Nuclear receptor subfamily 1 group I member 3 (Homo sapiens) (UniProt Q14994); test: qHTS assay to identify small molecule agonists of the constitutive androstane receptor (CAR) signaling pathway (AID 1224839);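 further: HepG2 cells stably carrying human CAR and a CYP2B6 luciferase reporter; nearly all actives have a fitted effect of over 15% in size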
How it was run: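 Stable hCAR/CYP2B6-2.2kb HepG2 line in DMEM with 10% FBS; compounds (15 concentrations) and 0.75 uM PK11195 final, 24 h at 37 C/5% CO2, then ONE-Glo luminescence after 30 min.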

Chain of Nuclear receptor subfamily 1 group I member 3 (Homo sapiens) (Q14994 whole entry, looked up): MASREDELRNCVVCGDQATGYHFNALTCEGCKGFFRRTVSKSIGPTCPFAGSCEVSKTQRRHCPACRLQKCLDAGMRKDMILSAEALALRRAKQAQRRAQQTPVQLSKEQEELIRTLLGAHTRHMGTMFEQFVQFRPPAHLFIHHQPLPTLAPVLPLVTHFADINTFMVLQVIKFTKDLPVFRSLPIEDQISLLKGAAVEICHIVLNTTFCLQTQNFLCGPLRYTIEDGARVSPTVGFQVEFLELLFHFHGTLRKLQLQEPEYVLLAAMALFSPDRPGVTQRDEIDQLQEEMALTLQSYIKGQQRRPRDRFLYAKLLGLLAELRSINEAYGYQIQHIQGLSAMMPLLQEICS
Chain of Luciferin 4-monooxygenase (Photinus pyralis) (P08659 whole entry, looked up): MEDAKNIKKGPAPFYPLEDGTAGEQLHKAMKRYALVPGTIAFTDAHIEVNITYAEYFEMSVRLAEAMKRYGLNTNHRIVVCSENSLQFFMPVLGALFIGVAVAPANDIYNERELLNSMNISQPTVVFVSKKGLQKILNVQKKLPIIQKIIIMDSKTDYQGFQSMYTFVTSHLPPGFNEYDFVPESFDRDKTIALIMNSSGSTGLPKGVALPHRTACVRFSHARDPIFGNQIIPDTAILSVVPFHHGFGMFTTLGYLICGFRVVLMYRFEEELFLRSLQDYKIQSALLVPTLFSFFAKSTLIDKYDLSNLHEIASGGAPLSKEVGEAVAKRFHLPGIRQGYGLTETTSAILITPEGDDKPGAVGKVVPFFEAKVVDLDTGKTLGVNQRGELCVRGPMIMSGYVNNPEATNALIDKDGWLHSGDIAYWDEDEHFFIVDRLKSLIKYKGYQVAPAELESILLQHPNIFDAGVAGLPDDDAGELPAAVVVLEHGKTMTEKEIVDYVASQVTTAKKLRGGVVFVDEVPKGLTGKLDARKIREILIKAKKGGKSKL
Chain of Thyrotropin receptor (Homo sapiens) (P16473 whole entry, looked up): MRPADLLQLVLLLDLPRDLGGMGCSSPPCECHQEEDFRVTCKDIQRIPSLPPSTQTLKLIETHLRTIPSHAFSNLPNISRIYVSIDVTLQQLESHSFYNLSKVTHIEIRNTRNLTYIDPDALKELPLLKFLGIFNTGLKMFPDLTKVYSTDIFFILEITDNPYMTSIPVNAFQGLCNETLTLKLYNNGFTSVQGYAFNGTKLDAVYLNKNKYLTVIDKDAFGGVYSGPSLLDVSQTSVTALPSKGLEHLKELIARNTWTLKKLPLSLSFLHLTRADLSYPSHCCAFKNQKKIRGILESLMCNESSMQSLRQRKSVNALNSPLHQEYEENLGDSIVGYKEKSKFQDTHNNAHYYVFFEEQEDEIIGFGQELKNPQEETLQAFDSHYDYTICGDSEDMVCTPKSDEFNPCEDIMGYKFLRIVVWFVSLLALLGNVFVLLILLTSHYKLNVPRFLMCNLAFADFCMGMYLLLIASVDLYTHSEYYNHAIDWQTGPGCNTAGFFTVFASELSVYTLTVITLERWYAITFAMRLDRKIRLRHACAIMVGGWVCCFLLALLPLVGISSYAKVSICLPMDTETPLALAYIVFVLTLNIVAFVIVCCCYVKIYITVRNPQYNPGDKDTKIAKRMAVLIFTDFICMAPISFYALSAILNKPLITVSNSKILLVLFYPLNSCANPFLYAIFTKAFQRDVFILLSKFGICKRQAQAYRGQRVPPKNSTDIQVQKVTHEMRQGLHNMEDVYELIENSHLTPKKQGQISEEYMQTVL

| Compound | Potency [1] | Potency [2] | Potency [3] | Potency [4] | Potency [5] | Potency [6] | Potency [7] | Potency [8] | Potency [9] | Potency [10] | Potency [11] | Potency [12] | Potency [13] | Potency [14] | Potency [15] | activity change, positive = activation [16] | Potency [17] | Potency [18] | Potency [19] | Potency [20] |
| --- | --- | --- | --- | --- | --- | --- | --- | --- | --- | --- | --- | --- | --- | --- | --- | --- | --- | --- | --- | --- |
| c1cc[n+]2c(c1)-c1cccc[n+]1CC2 | inactive | inactive | inactive | inactive | inactive | inactive | inactive | inactive | inactive | inactive | inactive | inactive | – | – | – | – | – | – | – | – |
| CCCCCCCCCCCCCCn1cc[n+](C)c1 | 27.4 µM (active) and 30.3 µM (active) | inactive | – | – | – | 24.6 µM (active) and 43.2 µM (active) and inactive | inactive | – | 24.6 µM (active) and 48.5 µM (active) and inactive | 8.72 µM (active) and 4.32 µM (active) | inactive | 21.9 µM (active) and 34.3 µM (active) and inactive | 24.4 µM (active) and 24.1 µM (active) and inactive | inactive | 1.73 µM (active) and 1.35 µM (active) | -74.5% (inactive) and -73.1% (inactive) and -26.1% (inactive) | – | – | – | – |
| [Cl-].[Cl-].[Cl-].[Yb+3] | inactive | – | – | inactive | – | inactive | inactive | inactive | inactive | inactive | inactive | inactive | – | – | – | – | inactive | inactive | inactive | – |
| CCC[CH2][Sn]([CH2]CCC)([O]C(C)=O)[O]C(C)=O | 138 nM (active) | inactive | – | 138 nM (active) | inactive | 986 nM (active) | 906 nM (active) | – | 278 nM (active) | – | inactive | 175 nM (active) | 34.7 nM (active) | – | 61.7 nM (active) | -79.9% (inactive) | 437 nM (active) | – | inactive | – |
| CN1[C@@H]2CC[C@H]1CC(O)C2 (stereo not given in full) | inactive | – | inactive | inactive | – | inactive | inactive | – | inactive | inactive | inactive | inactive | – | – | – | – | inactive | inactive | – | inactive |
| CC(=O)[O-].CC(=O)[O-].[Co+2] | inactive | – | – | inactive | – | inactive | inactive | 21.9 µM (active) | inactive | – | inactive | inactive | – | – | – | – | inactive | – | inactive | – |
| Oc1ccc([C@H]2CNCc3c2ccc(O)c3O)cc1O | inactive | – | inactive | inactive | – | inactive | – | – | – | – | inactive | inactive | inactive | inactive | inactive | -4.81% [at 42.5 µM] (inactive) | inactive | inactive | – | inactive |
